Several values for one entry are separate records, joined by “and”; a condition that tells them apart may be missing. Equal entries are not always repeated. Out of some 16,000 compounds screened, about 5,800 (36%) were called active. About 23% were inconclusive and are not listed. Calls follow the shape of the dose curve; as a rule, active = well fitted curve in the direction sought with a large enough effect; inconclusive = small, poorly fitted or top-dose-only effect, or effect the other way; inactive = no such curve, though single readings can be large or run the other way. Some of the results follow. The source holds several records for some structures; these can differ, active in one and inactive in another.

By AC50 is commonly meant the midpoint of the concentration-response curve, whichever way the signal moves.
% is scaled to controls: 0 for no effect and ±100 for the full control effect.

In this assay the target is Cytochrome P450 2C19 (Homo sapiens) (UniProt P33261). Nature of the assay: Cytochrome panel assay with activity outcomes. The conditions noted are these: recombinant CYP, pro-luciferin dealkylation, luminescence, p450-cyp2c19; series mostly up to 57.1 µM.
Chain of Cytochrome P450 2C19 (Homo sapiens) (P33261 whole entry, looked up): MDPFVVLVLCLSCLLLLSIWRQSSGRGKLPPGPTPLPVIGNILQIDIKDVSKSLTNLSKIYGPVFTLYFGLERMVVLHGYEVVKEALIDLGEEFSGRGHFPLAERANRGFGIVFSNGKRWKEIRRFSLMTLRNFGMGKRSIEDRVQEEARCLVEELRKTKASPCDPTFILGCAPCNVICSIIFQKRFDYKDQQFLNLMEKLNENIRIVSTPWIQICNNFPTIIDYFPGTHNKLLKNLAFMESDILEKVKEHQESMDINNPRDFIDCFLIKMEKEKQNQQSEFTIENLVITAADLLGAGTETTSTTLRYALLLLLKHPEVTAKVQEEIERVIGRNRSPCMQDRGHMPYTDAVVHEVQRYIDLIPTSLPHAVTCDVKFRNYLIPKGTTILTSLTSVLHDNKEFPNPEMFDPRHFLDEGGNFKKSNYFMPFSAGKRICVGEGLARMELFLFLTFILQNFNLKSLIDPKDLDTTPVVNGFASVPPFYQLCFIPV
In the case of `Cc1cc(NC(=O)CCN2C(=O)C3C4CCC(C4)C3C2=O)c(C)cc1Br` (centres undefined), the AC50 was 11.2 µM (active).

On to `CC(C)C(O)(C#CCN1CCCC1)c1ccccc1` (centres undefined), for which the half-maximal activity concentration (AC50) is 10 µM (active).

For the compound `CCCC[S@@](=N)(=O)CC[C@@H](N)C(=O)O`, the AC50 entry is “inactive”.

Take `COc1cc2ccc(=O)oc2cc1O`: the AC50 entry was “inactive”.

For the compound `Cc1ccc(C)c(S(=O)(=O)N2CCC(c3nc4c(nnn4Cc4ccc(F)cc4)c(=O)[nH]3)CC2)c1`, the concentration at half-maximal activity (AC50) is 4.47 µM (active).

For `CNc1ncnc2c1ncn2[C@@H]1O[C@H](CO)[C@@H](O)[C@@H]1O`, the AC50 entry was “inactive”.

As to `C/C(=N\OC(=O)NC1CCCCC1)c1sc(-c2ccccc2)nc1C`, the concentration at half-maximal activity (AC50) was 5.62 µM (active).

Turning to `O=C(Cc1ccc(-n2c(=O)[nH]c3ccccc3c2=O)cc1)N1CCN(c2cccc(Cl)c2)CC1`, the AC50 is 8.91 µM (active).

Consider `Nc1cc(C(=O)O)[nH]c(=O)n1`, for which the activity, negative = inhibition was 35.4% [at 11.4 µM] (inactive).

As to `O=C(Nc1ccccc1)c1cc([N+](=O)[O-])ccc1Cl`, the half-maximal activity concentration (AC50) was 0.794 µM (active).

With `COC(=O)CCSc1cc([N+](=O)[O-])cc2c1c(C1OCCS1)nn2-c1ccccc1` (centres undefined), the half-maximal activity concentration (AC50) is 25.1 µM (active).

`Cc1nc2cnc(Oc3cccc(Cl)c3)nc2n(CCC#N)c1=O`: the AC50 entry was “inactive”.

On to `CCOc1cc(C2CC(=O)c3c(ccc4ccccc34)N2)ccc1O` (centres undefined), for which the concentration at half-maximal activity (AC50) was 5.01 µM (active).

With `O=c1n(-c2ccccc2)c(=O)n2n1CC[C@H]1/C(=N\OCc3ccccc3)[C@H]3O[C@@H]3[C@@H](O)[C@@H]12`, the activity, negative = inhibition is 44.7% [at 11.4 µM] (inactive).

Turning to `COc1ccc2[nH]cc(CCNc3ncnc4ccc(-c5c(C)noc5C)cc34)c2c1`, the concentration at half-maximal activity (AC50) is 3.98 µM (active).

`COc1cc(/C=N/Nc2snc(SC)c2C#N)cc(OC)c1OC`: the AC50 was 14.1 µM (active).

As to `COc1ccc(-n2c(=O)c(-c3ccc(F)cc3)nc3cnc(N4CCOCC4)nc32)cc1`, the AC50 entry was “inactive”.

Take `O=S(=O)(c1ccccc1)N1CCC2(CCCN(c3ccccc3)C2)CC1`: the AC50 is 1.58 µM (active).

Consider `O=C(O)C[C@@H]1CCCc2ccccc2[C@H]1O`, for which the AC50 result is “inactive”.

As to `CCOC(=O)c1ccc(N/C(=N\S(=O)(=O)c2ccccc2C)c2ccccc2)cc1`, the AC50 is 7.94 µM (active).

For `COC(=O)c1sccc1-c1ccc(C(=O)Nc2cccnc2)o1`, the concentration at half-maximal activity (AC50) is 3.16 µM (active).

Consider `Cc1ccc(OCCCC(=O)Nc2ccccc2C(F)(F)F)cc1`, for which the concentration at half-maximal activity (AC50) was 6.31 µM (active).

With `COc1ccc(CCN2C(=O)C(Oc3ccccc3C)C2c2ccc3c(c2)OCO3)cc1OC` (centres undefined), the AC50 was 0.501 µM (active).

In the case of `C[C@@H]1CCN=C(N)S1`, the AC50 entry was “inactive”.

In the case of `CCNc1ncc2nc(-c3ccccc3)c(=O)n(C3CC3)c2n1`, the AC50 entry is “inactive”.

For the compound `COc1ccccc1CNCCCCCCNCCCCCCCCNCCCCCCNCc1ccccc1OC`, the AC50 entry is “inactive”.

Turning to `CNCC[C@@H](Oc1ccccc1C)c1ccccc1`, the AC50 entry is “inactive”.

Turning to `NC(N)=N/N=C(\c1ccc(Cl)cc1)C1CC1`, the activity, negative = inhibition was -27.1% [at 11.4 µM] (inactive).

For the compound `CCCCC(=O)Nc1ccc(C(=O)NNC(=O)CCc2ccccc2)cc1`, the AC50 result was “inactive”.

Turning to `Fc1ccc(-c2csc(N3CCC(c4ccccc4)C3)n2)cc1` (centres undefined), the AC50 was 11.2 µM (active).

`CCOC(=O)C1=C(C)NC(=O)N[C@@H]1c1coc2cc(C)cc(C)c2c1=O`: the activity, negative = inhibition was -27.2% [at 11.4 µM] (inactive).

With `O=C(N/N=C1/C[C@@H](O)[C@@H](O)[C@@H]2[C@H]3C(=O)N(c4ccc(F)cc4F)C(=O)[C@@H]3CC[C@@H]12)OCc1ccccc1`, the activity, negative = inhibition was -16.8% [at 11.4 µM] (inactive).

Regarding `COc1ccc(CCN(C)CCc2ccc(OC)c(OC)c2)cc1OC`, the AC50 entry was “inactive”.

Regarding `Cc1ccn2cc(CSc3ccccc3N)nc2c1`, the half-maximal activity concentration (AC50) was 2.51 µM (active).

Consider `Cn1c(=O)c(-c2ccc(Cl)cc2)nc2cnc(Oc3cccc(Cl)c3)nc21`, for which the AC50 result was “inactive”.

As for `CC(C)N(C(=O)CSc1nc2ccccc2n1-c1ccccc1)C(C)C`, the AC50 was 7.94 µM (active).

As for `Cc1cc(C)n2c(SCC(=O)N(C)C3CCS(=O)(=O)C3)nnc2n1` (centres undefined), the AC50 result is “inactive”.

Regarding `C[C@@H](c1ccccc1)N1C(=O)[C@H]2[C@@H]3[C@H](O)[C@H](O)CC(=O)[C@H]3CC[C@H]2C1=O`, the activity, negative = inhibition was 13.8% [at 11.4 µM] (inactive) and 0.79% [at 11.4 µM] (inactive).

Turning to `COc1ccc2[nH]cc(CCNc3ncncc3-c3cccc(NS(C)(=O)=O)c3)c2c1`, the AC50 was 5.01 µM (active).

In the case of `Cn1c(=O)n(C)c2cc(S(=O)(=O)O)ccc21`, the AC50 entry was “inactive”.

With `Cc1c(C)c2c(C)[nH]nc2oc1=O`, the AC50 was 17.8 µM (active).

In the case of `O=C(Nc1cccc(-c2cnc3ccccc3n2)c1)c1ccc(Cl)cc1`, the AC50 entry was “inactive”.

As for `CC(=O)Nc1ccc(S(=O)(=O)c2ccc(N)cc2)cc1`, the half-maximal activity concentration (AC50) was 15.8 µM (active).

Regarding `O=C(O)c1ccc2c(c1)C(=O)N(C(Cc1ccc(O)cc1)C(=O)O)C2=O` (centres undefined), the AC50 result was “inactive”.

On to `CC(=O)c1cc2ccccc2oc1=O`, for which the AC50 entry is “inactive”.

Turning to `C/C(CCN1CCc2nc(-c3ccccc3)c(-c3ccccc3)cc2C1)=N\OC[C@@H](O)COCc1ccco1`, the activity, negative = inhibition is -21.9% [at 11.4 µM] (inactive).

`Cc1noc(C)c1-c1ccc2ncnc(N(C)Cc3ccco3)c2c1`: the concentration at half-maximal activity (AC50) was 5.01 µM (active).

For `C=CCSc1nc(NC)c2sccc2n1`, the half-maximal activity concentration (AC50) was 14.1 µM (active).

In the case of `CCCCCCCCCCCCCCCCCCNC(=O)OC[C@@H](COP(=O)([O-])OCC[n+]1ccsc1)OC`, the AC50 entry was “inactive”.

With `COc1ccccc1S(=O)(=O)Nc1ccc(-c2nnc3n2CCCCC3)cc1`, the AC50 entry was “inactive”.

For `CC(=O)Nc1nc(NC(C)=O)c2[nH]c(CO)nc2n1`, the activity, negative = inhibition was 4.22% [at 11.4 µM] (inactive).

With `c1ccc(SC(Sc2ccccc2)c2ccc3c(c2)OCO3)cc1`, the concentration at half-maximal activity (AC50) was 0.0316 µM (active).

Turning to `CC(C)OC(=O)CN1CCN(C2c3ccccc3-c3ccccc32)CC1`, the AC50 is 7.08 µM (active).

`Cc1ccc(NC(=O)CCC(=O)c2ccc(F)cc2)cc1Cl`: the concentration at half-maximal activity (AC50) was 3.98 µM (active).

Turning to `CC(C)C(=O)NCCn1ccc2ccccc21`, the AC50 is 6.31 µM (active).

With `Cc1ncc(COP(=O)(O)O)c(C)c1O`, the activity, negative = inhibition is 11.9% [at 11.4 µM] (inactive).

Regarding `CC1(C)CC(=O)C2=C(C1)Nc1cc3c(cc1C2c1ccc(F)cc1)OCO3` (centres undefined), the concentration at half-maximal activity (AC50) is 4.47 µM (active).

On to `Cc1ccc(C(=O)NNC(=O)CSc2nnc3c(n2)[nH]c2ccc(F)cc23)cc1`, for which the AC50 entry was “inactive”.

Regarding `CCC1=NN(C(=O)CCc2ccccc2)C(O)(C(F)(F)F)C1` (centres undefined), the AC50 is 0.224 µM (active).

On to `COc1cc(OC)cc(C(=O)NC(=S)Nc2ccc(Cl)c(C(=O)O)c2)c1`, for which the AC50 entry is “inactive”.

For `O=C(CSc1nccn1-c1ccccc1)c1ccc(Cl)cc1`, the AC50 is 0.447 µM (active).

For the compound `Cc1nc2cnc(Nc3ccccc3)nc2n(C)c1=O`, the AC50 result was “inactive”.

On to `COc1ccc(-n2c(=O)c(CCc3ccccc3)nc3cnc(N4CCN(C)CC4)nc32)cc1`, for which the AC50 entry was “inactive”.

In the case of `COc1ccc(NC(=O)CCSc2cc(C)c3ccccc3n2)cc1`, the AC50 was 7.94 µM (active).

`C/C(CCN1CCc2nc(-c3ccccc3)c(-c3ccccc3)cc2C1)=N\OC[C@@H](O)[C@@H]1O[C@@H]2OC(C)(C)O[C@@H]2[C@H]1O`: the activity, negative = inhibition is 3.78% [at 11.4 µM] (inactive).

Take `CO[C@@H]1/C=C\O[C@@]2(C)Oc3c(C)c(O)c4c(c3C2=O)C(=N[C@H]2CC[C@H](O)O[C@@H]2C)C=C(NC(=O)/C(C)=C\C(=O)[C@@H]2C[C@@H]2[C@@H](O)[C@H](C)[C@@H](O)[C@H](C)[C@H](OC(C)=O)[C@@H]1C)C4=O`: the concentration at half-maximal activity (AC50) was 2.51 µM (active).

Turning to `C/C(=N\NC(=O)c1ccc(Cl)cc1)c1cccc(NC(=O)C(C)C)c1`, the AC50 is 17.8 µM (active).

As to `COc1ccc(/C=N/NC(=O)c2ccn[nH]2)cc1COc1ccc(Cl)cc1`, the AC50 is 2 µM (active).

Turning to `C[C@H](O/N=C1/[C@H]2O[C@@H]2[C@@H](O)[C@H]2[C@H]1CCn1c(=O)n(-c3ccccc3)c(=O)n12)c1cn([C@H](CO)Cc2ccccc2)nn1`, the activity, negative = inhibition was 20% [at 11.4 µM] (inactive) and 36.7% [at 11.4 µM] (inactive).

On to `Cc1cc(=O)oc(C)c1C(=O)NCc1cccnc1`, for which the AC50 result is “inactive”.

`Oc1ccccc1-c1cc(-c2ccccc2)no1`: the concentration at half-maximal activity (AC50) was 7.94 µM (active).

With `CN(C)c1ncc2nc(-c3ccc(F)cc3)c(=O)n(CCC#N)c2n1`, the AC50 result was “inactive”.

For the compound `Cc1ccccc1NC(=O)c1cnc(Nc2nc3ccccc3s2)nc1C`, the AC50 result was “inactive”.

`O=C(/C=C/c1ccc(Cl)cc1)NCCSc1ccccc1`: the AC50 was 1.78 µM (active).

Regarding `Cc1nc(NC(=O)c2ccccc2)sc1-c1csc(Nc2cccc(Cl)c2)n1`, the half-maximal activity concentration (AC50) is 0.562 µM (active).

Regarding `CCCn1c(=O)c2[nH]c(-c3ccc(OCC(=O)NCCN)cc3)nc2n(CCC)c1=O`, the AC50 result is “inactive”.

Turning to `COc1ccc(NC(=O)N2CC3(CCN(C(=O)c4ccco4)CC3)C2)cc1`, the AC50 entry is “inactive”.

Turning to `CC(C)CO/N=C1/[C@H]2O[C@@H]2[C@@H](O)[C@H]2[C@H]1CCn1c(=O)n(C)c(=O)n12`, the activity, negative = inhibition was -6.23% [at 11.4 µM] (inactive).

`O=S(=O)(N/N=C/c1ccc2c(c1)OCCO2)c1ccc(Cl)cc1`: the AC50 was 2.82 µM (active).

For `O=C(COc1ccccc1)Nc1cc(C(F)(F)F)ccc1N1CCCC1`, the AC50 was 5.01 µM (active).

With `C[N+]1(CCC(=O)c2ccco2)CC2CCC(CC2)C1` (centres undefined), the activity, negative = inhibition is -31.3% [at 11.4 µM] (inactive).

In the case of `CCC(=O)Nc1ccccc1C(=O)OCC(=O)c1ccccc1`, the concentration at half-maximal activity (AC50) was 3.55 µM (active).

On to `Cc1ccc(OCCCC(=O)N2CCOCC2)cc1`, for which the AC50 was 1.41 µM (active).

Consider `Cc1cnc(CNc2ncncc2-c2ccoc2)cn1`, for which the AC50 entry was “inactive”.

With `C=CCNc1cnn(-c2ccc(C)cc2)c(=O)c1Cl`, the AC50 was 11.2 µM (active).

With `O=C(/C=C\c1ccc2c(c1)OCO2)c1ccc(F)cc1`, the half-maximal activity concentration (AC50) was 1 µM (active).

As for `CN1CCN(CCCN2c3ccccc3Sc3ccc(S(=O)(=O)N(C)C)cc32)CC1`, the AC50 result is “inactive”.

On to `COc1ccc(CNc2ccnc(-c3ccc4c(c3)OCO4)n2)c(OC)c1`, for which the AC50 is 2.51 µM (active).

On to `COc1ccc(CSc2nnnn2C)cc1[N+](=O)[O-]`, for which the AC50 is 10 µM (active).

Turning to `CCOc1cc(/C=C2/C(=N)N3C=CSC3=NC2=O)ccc1OCCCOc1ccccc1C`, the half-maximal activity concentration (AC50) is 1 µM (active).

Turning to `Clc1ccc(CSc2nnc(-c3cccnc3)o2)cc1`, the AC50 is 3.55 µM (active).

In the case of `COc1ccc(/C=N/NC(=O)c2ccccc2)cc1CN1CCN(c2ccc(F)cc2)CC1`, the AC50 was 17.8 µM (active).

In the case of `O=C1c2ccccc2C(Cc2ccncc2)(Cc2ccncc2)c2ccccc21`, the AC50 result was “inactive”.

On to `C[C@@H](C(=O)O)c1ccc(-c2ccccc2)c(F)c1`, for which the AC50 result was “inactive and 631 nM (active)”.

(Values after PubChem BioAssay AID1851 (National Center for Advancing Translational Sciences (NCATS), 2009).)
